Bioassay records as filed in PubChem BioAssay.
SMN2 splice up: SMN2 splice variant enhancement. HEK293 SMN2-luciferase splicing reporter, luminescence, 30-36 h. Potency, µM (highest dose often 46.1 µM), for the others: at the top dose activity change, positive = activation, hits mostly activators. hit rate 2.8% among 210,000. AID 1458; further: % of control where 0% means no effect; nearly all actives have a fitted effect of over 55% in size
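qHTS luciferase splicing reporter: luminescence rises when SMN2 exon 7 is included in transfected HEK293 cells. Compound exposure lasted 30-36 h at 37C, with 4.5 mM final sodium butyrate as control, followed by a ONE-Glo read.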
Rab9 promoter act: Rab9 promoter activation. hit rate 2.8% among 320,000. Potency, µM (series often up to 9.22 µM), without a hit: top-dose activation, negative = inhibition, actives largely listed as activators. AID 485297. Huh7 Rab9 promoter-luciferase reporter, luminescence, 24 h; further: % of control where 0% means no effect; nearly all actives have a fitted effect of over 60% in size
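Luciferase signal after 10 min detection reagent at ambient indicates Rab9 promoter upregulation; stably transfected Huh7 cells were treated 24 h with compound in DMSO at 37 °C, 5% CO2.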
FLuc counter: firefly luciferase modulation, counter-screen for miR-21 project; P08659; purified FLuc, Km substrates, luminescence inhibition; Potency, µM (titrated, usually from 57.5 µM), without a hit: at the top dose activity change, negative = inhibition, hits mostly inhibitors; hit rate 6.9% among 360,000;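 further: plate controls were vehicle for no effect and reference inhibitor for full effect; nearly all actives have a fitted effect of over 55% in size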
Target sequence (P08659 whole entry, looked up): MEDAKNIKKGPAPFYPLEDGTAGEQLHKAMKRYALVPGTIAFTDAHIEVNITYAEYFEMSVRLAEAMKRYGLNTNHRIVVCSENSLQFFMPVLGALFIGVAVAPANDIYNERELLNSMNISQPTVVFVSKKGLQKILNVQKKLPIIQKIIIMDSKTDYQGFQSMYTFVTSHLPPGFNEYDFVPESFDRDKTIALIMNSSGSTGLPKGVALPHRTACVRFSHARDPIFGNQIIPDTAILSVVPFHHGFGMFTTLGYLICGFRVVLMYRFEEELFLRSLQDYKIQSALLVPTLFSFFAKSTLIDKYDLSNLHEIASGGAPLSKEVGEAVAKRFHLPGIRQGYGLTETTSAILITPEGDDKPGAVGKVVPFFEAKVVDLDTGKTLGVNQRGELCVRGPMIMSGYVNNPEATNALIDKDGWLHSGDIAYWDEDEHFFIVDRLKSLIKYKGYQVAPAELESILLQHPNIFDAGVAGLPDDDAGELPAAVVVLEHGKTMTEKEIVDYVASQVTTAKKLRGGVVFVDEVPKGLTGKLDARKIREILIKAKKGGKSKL
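Purified P. pyralis luciferase (10nM final) with 10uM D-luciferin and 10uM ATP (Km levels) in 50mM Tris acetate pH 7.5, 10mM Mg acetate, 0.01% Tween-20, 0.05% BSA; qHTS 6-point titration, ~60 µM downward; luminescence read.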
ELG1 DNA repair: inhibitors of ELG1-dependent DNA repair in HEK293T cells. hit rate 2.3% among 330,000. HEK293T ELG1-luciferase reporter, luminescence, 16 h; DNA damage induced by 5-fluorouridine. Potency, µM (doses to about 46.1 µM), for inactives: at the top dose activity change, negative = inhibition, most hits filed as inhibitors; further: on the % scale 0 is the no-effect control and ±100 the full control effect; nearly all actives have a fitted effect of over 55% in size
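5-Fluorouridine DNA damage + compound/DMSO, 2,000 cells/well, 16 h, 37 °C/5% CO2. ONE-Glo, 30 min RT, luminescence. Readout = decrease in reporter signal.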
ELG1 genotox: inducers of genotoxicity in HEK293T ELG1-luciferase cells; HEK293T ELG1-luciferase reporter, luminescence, 16 h; Potency, µM (doses to about 46 µM), for inactives: at the top dose activity change, positive = activation, hits mostly activators; hit rate 1.3% among 330,000; AID 504466; further: % of control where 0% means no effect; nearly all actives have a fitted effect of over 60% in size
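Luminescence read-out: rising ELG1-luciferase signal, reflecting elevated ELG1 protein under genetic stress, flags genotoxic compounds. Cells were treated for 16 hr at 37 °C before ONE-Glo detection.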
NPC1 prom act: NPC1 promoter activation | hit rate 2.4% among 320,000 | Huh7 NPC1 promoter luciferase reporter, 24 h | Potency, µM (top dose mostly 9.22 µM), for inactives: top-dose activation, actives largely listed as activators; further: % of control where 0% means no effect; nearly all actives have a fitted effect of over 60% in size
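Luciferase expression driven by the NPC1 promoter was measured in stably transfected Huh7 cells after a 24 h compound incubation, using a luciferase reagent and a luminescence read.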
* marks the source's active call; other numbers are inactive results; u = inconclusive; x = no result shown; [ ] = remark or other dose. Most compounds without a hit are left out; they make up all but 9.2% or so of the library. The call rests on the fitted dose curve; in most records, active means well fitted curve in the direction sought with a large enough effect; inconclusive means small, poorly fitted or top-dose-only effect, or another doubt; inactive means no such curve, though single readings can be large; an effect the other way counts as inactive or inconclusive. Potency means the concentration at half of the fitted maximal effect.

SMILES	SMN2 splice up	Rab9 promoter act	FLuc counter	ELG1 DNA repair	ELG1 genotox	NPC1 prom act
CN(CC(=O)Nc1cccc(F)c1)S(=O)(=O)c1ccc2c(c1)n(C)c(=O)c(=O)n2C	-1%	x	1%	x	x	x
CC(/C=N/NC(=O)c1cc(-c2cccnc2)nc2c1c(C)nn2-c1ccccc1)=C\c1ccccc1	x	1%	5%	5.8µM*	-10%	-2%
Cc1noc(C(=O)Nc2ccc(F)cc2F)c1Cl	x	27%	-3%	0%	10%	17%
COc1cccc(NC(=O)CCC(=O)Nc2cc(OC)c(NC(=O)c3cccs3)cc2OC)c1	x	0%	-1%	u	-8%	-5%
Cc1ccc(OCC(=O)Nc2nnc(C3CCCO3)s2)c(Br)c1 (stereo not given)	4%	-3%	u	u	7%	2%
CCCCOc1cccc(NC(=O)CSc2nnc(C)s2)c1	2%	x	-13%	x	x	x
CC(=O)c1c(C)[nH]c(C(=O)OCCCCN2C(=O)c3ccccc3C2=O)c1C	-48%	-28%	1%	6.5µM*	-7%	-31%
O=C(c1ccc(OCC2CCCO2)cc1)N1CCN(c2ccccc2)CC1 (stereo not given)	10%	-3%	-1%	2%	-3%	-1%
CC1(C)CCC(=O)N2CC[C@H]3C[C@H](OC(=O)Nc4ccc5c(c4)OCO5)C[C@@H]1[C@H]32	x	u	15µM*	u	-5%	4µM*
O=C1Nc2cccnc2N(C(=O)CCl)c2ccccc21	x	-32%	1%	21µM*	-15%	-23%
Cc1ccc(N=Nc2c(C)[nH][nH]c2=O)c(C)c1	16%	23%	7.6µM*	18%	u	3%
C[C@@H](NC(=O)CN(c1ccccc1)S(=O)(=O)N(C)C)c1ccccc1	-11%	x	-1%	x	x	x
CCCn1c(C)cc(C(=O)CN2C(=O)c3cccc(N)c3C2=O)c1C	u	3.2µM*	2.7µM*	u	u	2.8µM*
COc1cccc(C(=O)Nc2ccc3nc(N4CCN(c5ncccn5)CC4)cc(C)c3c2)c1OC	-90%	-13%	x	2.6µM*	-12%	-17%
O=C(Nc1ccccc1)c1cnc2n(c1=O)CCS2	u	u	u	u	15%	25%
COc1ccc(N/C=C/C(=O)c2ccc(Oc3ncccn3)cc2)cc1	-10%	6%	1.7µM*	18%	9%	9%
CCCN=C1N(C)C[C@@H]2[C@@H]3C(=O)N(Cc4ccccc4)C(=O)[C@@H]3[C@](Cc3ccccc3)(C(=O)OC)N12	x	x	x	3%	1%	x
CCN(C(=O)COc1ccc(N(C)S(=O)(=O)c2ccc(NC(C)=O)cc2)cc1)C1CCCCC1	x	x	x	21µM*	0%	x
CS(=O)(=O)/C(C#N)=C\c1cnc(S(=O)(=O)c2ccccc2)s1	x	-19%	u	24%	-12%	-1%
CCn1ccc2cc(S(=O)(=O)N3CCC(C(=O)NCc4cccc(Cl)c4)CC3)ccc21	x	x	6%	x	x	x
COc1ccccc1NC(=O)Cn1c(=O)n(Cc2ccc3c(c2)OCO3)c(=O)c2oc3ccccc3c21	x	x	-2%	x	x	x
NC1=NC(=O)/C(=C\c2cccs2)S1	3%	-6%	u	26%	8%	0%
Cc1ccc(NC(=O)CNC(=O)Cc2cccc3ccccc23)nc1	x	0%	-5%	23%	-4%	1%
Cn1cnnc1SCC(=O)Nc1sc2c(c1C#N)CCCCC2	-17%	11%	27µM*	u	7%	10%
O=C(NC(=S)Nc1cccnc1Cl)c1ccco1	15%	u	15µM*	u	8%	22%
SMILES	SMN2 splice up	Rab9 promoter act	FLuc counter	ELG1 DNA repair	ELG1 genotox	NPC1 prom act
Cc1[nH]n(-c2ccccc2)c(=O)c1N=Nc1ccccc1C(=O)O	x	17%	17µM*	-19%	-16%	18%
Cc1nn(CCCC(=O)Nc2cccc(F)c2)c(=O)c2c1sc1ccccc12	x	x	15µM*	x	x	x
Cc1csc(NC(=O)c2ccc(Cl)cc2[N+](=O)[O-])n1	11µM*	4.5µM*	27µM*	u	u	u
c1ccc(CSCc2cn3ccsc3n2)cc1	13µM*	2.8µM*	27µM*	u	16µM*	u
O=C(/C=C/NNC(=O)c1ccccc1)c1ccccc1	1%	-1%	u	u	u	5%
Nn1c(Nc2ccccc2)nc2sc3c(c2c1=O)CCCC3	u	0%	15µM*	u	10%	2%
Cc1cccc(CNC(=O)C(C)n2nc(C)c3c(C)n(-c4ccccc4)nc3c2=O)c1 (stereo not given)	x	-6%	0%	-26%	-5%	-2%
Cc1ccccc1C(=O)N1CCN(c2ccc(NC(=O)c3cccnc3)cc2)CC1	-30%	-4%	-2%	u	-12%	0%
COc1ccccc1N1CCN(C(=O)c2cc3c(=O)n(C)c4ccccc4c3n2C)CC1	6%	-1%	2%	16µM*	-9%	1%
COc1ccc(C(=O)n2cc(C(=O)c3cc(C)ccc3O)cn2)cc1OC	-4%	-1%	-3%	23µM*	-3%	2%
C(=C\c1cc(/C=C/c2ccccc2)ncn1)/c1ccccc1	-5%	10%	12µM*	u	u	7%
Nc1ncnc(NCc2ccccc2)c1[N+](=O)[O-]	-9%	-6%	4%	10µM*	-10%	1%
Cc1ccc(Cn2c(CNC(=O)CCc3ccccc3)nc3cccnc32)cc1	x	x	7%	x	x	x
O=C(COc1ccccc1Cl)Nc1ccccc1C(=O)Nc1cccc(C(=O)O)c1	x	u	7.6µM*	u	u	u
Cn1cc(C(=O)c2ccc(Cl)cc2Cl)cc1C(=O)N/N=C(\N)COc1ccc(F)cc1	4%	-1%	3%	-19%	-14%	-5%
O=C(Nc1ccc(NC(=O)c2ccccc2Cl)cc1)c1cccnc1	x	2%	-11%	-8%	5%	3%
COC(=O)N1CCC2(CC1)CCN(c1ccncc1)CC2	-25%	x	x	x	x	x
Cc1noc(C)c1C(=O)OCC(=O)Nc1ncc(Cl)c(C)c1Cl	x	x	x	-1%	1%	x
Cc1cccc(Cn2ccc(NC(=O)c3ccc4c(c3)OCO4)n2)c1	-4%	3%	17µM*	-11%	6%	-1%
O=C(CN1CCOCC1)Nc1ccc(-c2nc3ccccc3[nH]2)cc1	25%	u	13µM*	u	u	u
O=C(COc1ccccc1Cl)NC(=S)Nc1cccc(NC(=O)c2ccccc2Cl)c1	u	-1%	u	2%	0%	0%
CC(C)(CNC(=O)C1c2ccccc2-c2ccccc21)N1CCOCC1	x	0%	0%	0%	5%	1%
COc1ccc(-c2nc(CSCC(=O)N3CCN(c4ccccc4F)CC3)c(C)o2)cc1	-65%	x	-18%	x	x	x
COc1ccc(N2CC(c3nc(-c4cc(OC)c(OC)c(OC)c4)no3)CC2=O)cc1Cl (stereo not given)	x	x	6%	x	x	x
